Data published in PubChem BioAssay (NCATS).
Several values for one entry are separate records, joined by “and”; a condition that tells them apart may be missing. Identical values can stand only once. Results filed as inconclusive are left out. Activity calls are given as the source filed them. Calls come from the whole dose curve; as a rule, active = well fitted curve in the direction sought with a large enough effect; inconclusive = small, poorly fitted or top-dose-only effect, or another doubt; inactive = no such curve, though single readings can be large; an effect the other way counts as inactive or inconclusive.

What was measured:
[1] = qHTS of pediatric cancer cell lines to identify multiple opportunities for drug repurposing: Primary screen for U-2 OS cells (AID 1347096); note: nearly all actives have a fitted effect of over 50% in size; note: potency is the fitted concentration of half-maximal effect
Method in brief: (§1)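 Cells (500-1,000/well) rested 5 h, then received compounds for 48 h; metabolically active cells were measured by CellTiter-Glo luminescence. Final concentrations spanned up to 46 µM (MIPE, 11-point) or 0.59 nM-46 µM (NPC, 8-point) in primary screens, 11-point in follow-ups.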

[2] = qHTS of pediatric cancer cell lines to identify multiple opportunities for drug repurposing: Primary screen for Saos-2 cells (AID 1347097); note: nearly all actives have a fitted effect of over 40% in size; note: potency is the fitted concentration of half-maximal effect
Method in brief: (§2)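 ATP-based luminescence (CellTiter-Glo) quantifies viability after a 48-hour exposure. Compounds are dosed across 8 or 11 final concentrations; DMSO and 2.3 µM bortezomib serve as controls.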

[3] = qHTS of pediatric cancer cell lines to identify multiple opportunities for drug repurposing: Primary screen for SK-N-SH cells (AID 1347098); note: nearly all actives have a fitted effect of over 65% in size; note: potency is the fitted concentration of half-maximal effect
Method in brief: as §1

[4] = qHTS of pediatric cancer cell lines to identify multiple opportunities for drug repurposing: Primary screen for NB1643 cells (AID 1347099); note: nearly all actives have a fitted effect of over 50% in size; note: potency is the fitted concentration of half-maximal effect
Method in brief: as §2

[5] = qHTS of pediatric cancer cell lines to identify multiple opportunities for drug repurposing: Primary screen for LAN-5 cells (AID 1347100); note: potency is the fitted concentration of half-maximal effect
Method in brief: as §1

[6] = qHTS of pediatric cancer cell lines to identify multiple opportunities for drug repurposing: Primary screen for BT-12 cells (AID 1347101); note: nearly all actives have a fitted effect of over 25% in size; note: potency is the fitted concentration of half-maximal effect
Method in brief: as §1

[7] = qHTS of pediatric cancer cell lines to identify multiple opportunities for drug repurposing: Primary screen for Rh18 cells (AID 1347102); note: nearly all actives have a fitted effect of over 65% in size
Method in brief: as §1

[8] = qHTS of pediatric cancer cell lines to identify multiple opportunities for drug repurposing: Primary screen for OHS-50 cells (AID 1347103); note: nearly all actives have a fitted effect of over 40% in size; note: potency is the fitted concentration of half-maximal effect
Method in brief: as §1

[9] = qHTS of pediatric cancer cell lines to identify multiple opportunities for drug repurposing: Primary screen for RD cells (AID 1347104); note: nearly all actives have a fitted effect of over 55% in size; note: potency is the fitted concentration of half-maximal effect
Method in brief: as §2

[10] = qHTS of pediatric cancer cell lines to identify multiple opportunities for drug repurposing: Primary screen for MG 63 (6-TG R) cells (AID 1347105); note: nearly all actives have a fitted effect of over 50% in size
Method in brief: as §2

Measured: Potency

CCOc1cc(N)c(Cl)cc1C(=O)NCC1CN(Cc2ccc(F)cc2)CCO1 (configuration not stated)
inactive: all assays above

CC(C)(C#N)c1cc(Cn2cncn2)cc(C(C)(C)C#N)c1
not listed: [4] | [9]
inactive: all other assays above

CC(=O)CC(c1ccccc1)c1c(O)c2ccccc2oc1=O (configuration not stated)
not listed: [7]
inactive: all other assays above

CN1CCN(c2c(F)cc3c(=O)c(C(=O)O)cn(CCF)c3c2F)CC1
inactive: all assays above

NC(=O)N1c2ccccc2CC(=O)c2ccccc21
not listed: [4]
inactive: all other assays above

CN1CCN(c2c(F)cc3c(=O)c(C(=O)O)cn4c3c2OCN4C)CC1
inactive: all assays above

CNS(=O)(=O)Cc1ccc2[nH]cc(CCN(C)C)c2c1
inactive: all assays above

CNS(=O)(=O)CCc1ccc2[nH]cc(C3CCN(C)CC3)c2c1
inactive: [1] | [2]

CNNCc1ccc(C(=O)NC(C)C)cc1
not listed: [7]
inactive: all other assays above

CNC(=O)c1cc(Oc2ccc(NC(=O)Nc3ccc(Cl)c(C(F)(F)F)c3)cc2)ccn1
active: [1] 18.7 µM | [2] 18.7 µM | [3] 19.2 µM and 15.4 µM | [4] 4.69 µM | [5] 20.9 µM | [6] 17.2 µM | [8] 15.3 µM and 15.5 µM | [9] 18.7 µM and 23.7 µM

C#CCN[C@@H]1CCc2ccccc21
inactive: all assays above

NS(=O)(=O)c1cc2c(cc1Cl)NC(C(Cl)Cl)NS2(=O)=O (configuration not stated)
inactive: all assays above

CC1=NN(c2ccccc2)C(=O)C1
inactive: all assays above

COc1ccc2c(c1)c(CC(=O)OCC(=O)O)c(C)n2C(=O)c1ccc(Cl)cc1
not listed: [4]
inactive: all other assays above

CC(C)(Sc1cc(C(C)(C)C)c(O)c(C(C)(C)C)c1)Sc1cc(C(C)(C)C)c(O)c(C(C)(C)C)c1
inactive: all assays above

O=C(O)CSCC(=O)NC1CCSC1=O (configuration not stated)
not listed: [7]
inactive: all other assays above

Cc1noc(NS(=O)(=O)c2ccc(N)cc2)c1C
inactive: all assays above

Nc1nc(N)nc(-c2cc(Cl)ccc2Cl)n1
inactive: all assays above

CCc1cc(C(N)=S)ccn1
not listed: [4]
inactive: all other assays above
